Assay outcomes from PubChem.
miR-122 inh: miR-122 suppressors via Renilla sensor increase, primary screen, cell-based, Huh7 psiCHECK-miR122, Renilla luciferase, single point | 48 h | 340,000 tested, 0.14% active | activation, % at 12.5 µM;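 active = mean activation of 30% or more, with every replicate also reaching 30%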;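 note: 0% = median of neutral control wells and 100% = median of positive control wells; higher luciferase signal means stronger suppression of miR-122 activity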
An asterisk follows results filed as active. The entries come from a sample that favours hits as a whole.

SMILES	miR-122 inh
CO[C@H]1CN(C)C(=O)c2ccc(NS(=O)(=O)c3ccc(C)cc3)cc2OC[C@@H](C)N(C)C[C@H]1C	1.7
C[C@@H]1CN([C@@H](C)CO)S(=O)(=O)c2ccc(C#Cc3cccnc3)cc2O[C@H]1CN(C)CC1CCOCC1	-9.5
COc1ccc(S(=O)(=O)N(C)C[C@H]2Oc3ccc(NC(=O)Cc4ccccc4)cc3C(=O)N([C@H](C)CO)C[C@H]2C)cc1	-108.4
C[C@H](O)C#Cc1cnc2c(c1)C(=O)N([C@@H](C)CO)C[C@H](C)[C@H](CN(C)C(=O)CN(C)C)O2	-4.2
CCN(C[C@@H]1[C@@H](c2ccccc2)[C@@H](CO)N1C(=O)COC)S(C)(=O)=O	-91.7
C[C@@H]1CN([C@H](C)CO)C(=O)c2cc(-c3cccc(C#N)c3)cnc2O[C@@H]1CN(C)C(=O)C1CCCCC1	5.7
C[C@@H]1CN([C@@H](C)CO)C(=O)c2cc(C#Cc3ccc(F)cc3)cnc2O[C@H]1CN(C)CC1CCOCC1	5.8
C[C@H]1CN([C@@H](C)CO)C(=O)c2cc(-c3cccc(F)c3)cnc2O[C@@H]1CN(C)CC1CCCC1	1.6
COc1ccccc1S(=O)(=O)N(C)C[C@H]1Oc2cc(/C=C/c3ccccc3)ccc2S(=O)(=O)N([C@H](C)CO)C[C@@H]1C	-51.7
CCC(=O)N1C[C@@H](C)[C@H](OC)CN(C)C(=O)c2ccc(NS(C)(=O)=O)cc2OC[C@H]1C	-1.8
CCC(=O)N(C)C[C@H]1Oc2cc(C#Cc3ccccc3)ccc2S(=O)(=O)N([C@H](C)CO)C[C@H]1C	55.7*
C[C@H](CO)N1C[C@H](C)[C@H](CN(C)S(C)(=O)=O)Oc2ncc(Br)cc2C1=O	-0.9
C[C@@H]1CN([C@@H](C)CO)S(=O)(=O)c2ccc(C#Cc3cccc(F)c3)cc2O[C@H]1CN(C)C(=O)CN1CCOCC1	-2.1
C[C@@H]1CN([C@@H](C)CO)C(=O)c2cc(NC(=O)NC3CCCCC3)ccc2O[C@@H]1CN(C)C(=O)Nc1ccc2c(c1)OCO2	32.4*
C/C=C/c1ccc2c(c1)O[C@@H](CN(C)C(=O)CC1CC1)[C@H](C)CN([C@H](C)CO)S2(=O)=O	3.9
COc1ccc(S(=O)(=O)NCc2ccccn2)cc1NC(=O)c1ccc(C)cc1	-93.7
C[C@H]1CN([C@@H](C)CO)C(=O)c2cc(-c3ccc(F)cc3)cnc2O[C@H]1CN(C)C(=O)c1cccnc1	5.5
COc1cccc(C#Cc2ccc3c(c2)O[C@H](CN(C)C(C)=O)[C@@H](C)CN([C@H](C)CO)S3(=O)=O)c1	-13.0
C[C@@H]1CN([C@H](C)CO)S(=O)(=O)c2ccc(C#CCN(C)C)cc2O[C@H]1CN(C)CC1CCCC1	-21.6
C/C=C/c1ccc([C@@H]2[C@@H](CN(C(=O)COC)C(C)C)N(C(C)=O)[C@H]2CO)cc1	50.0*
COCC#Cc1cnc2c(c1)C(=O)N([C@H](C)CO)C[C@H](C)[C@@H](CN(C)C(=O)Nc1ccc(OC)cc1)O2	1.9
COc1ccc(-c2cnc3c(c2)C(=O)N([C@H](C)CO)C[C@@H](C)[C@H](CN(C)C(=O)C2CCOCC2)O3)cc1	-1.4
COCC(=O)N(C)C[C@@H]1Oc2cc(-c3ccccc3)ccc2S(=O)(=O)N([C@H](C)CO)C[C@@H]1C	6.0
COc1cccc(C#Cc2ccc3c(c2)O[C@@H](CN(C)C(=O)CN2CCOCC2)[C@H](C)CN([C@H](C)CO)S3(=O)=O)c1	-6.6
COc1cccc(NC(=O)N(C)C[C@H]2Oc3cc(C#Cc4ccncc4)ccc3S(=O)(=O)N([C@@H](C)CO)C[C@@H]2C)c1	-38.8
SMILES	miR-122 inh
COCC(=O)N(C)C[C@H]1Oc2cc(C#Cc3cccnc3)ccc2S(=O)(=O)N([C@H](C)CO)C[C@H]1C	50.6*
C=CCNC(=S)NNC(=O)Cn1c(-c2ccccc2)cc(=O)n2ncnc12	34.0*
CCCN(C)C[C@H]1Oc2cc(C#CC3CC3)ccc2S(=O)(=O)N([C@H](C)CO)C[C@H]1C	-33.9
CCCNC(=O)C[C@@H]1CC[C@H]2[C@H](COc3ccc(NC(=O)Nc4ccccc4F)cc3C(=O)N2C)O1	-100.0
C[C@@H]1CN([C@H](C)CO)C(=O)c2cc(C#CC(C)(C)O)cnc2O[C@H]1CN(C)C(=O)C1CC1	-5.6
COc1ccc(NS(=O)(=O)c2cc(NC(=O)c3ccc(F)cc3)ccc2OC)cc1	-108.4
CCC(=O)Nc1cccc(C(=O)/C=C/c2ccccc2)c1	35.9*
CC(C)C#Cc1ccc2c(c1)O[C@H](CN(C)C(=O)c1ccncc1)[C@@H](C)CN([C@@H](C)CO)S2(=O)=O	40.6*
Cc1c(NC(=O)/C=C/c2cn(-c3ccccc3)nc2-c2ccccc2)c(=O)n(-c2ccccc2)n1C	37.3*
CCC(=O)N(C)C[C@H]1Oc2ncc(C#C[C@@H](C)O)cc2C(=O)N([C@@H](C)CO)C[C@@H]1C	-3.0
C[C@H]1CN([C@@H](C)CO)C(=O)c2cc(/C=C/c3ccccc3)cnc2O[C@H]1CN(C)Cc1ccccc1F	9.7
C/C=C/c1ccc2c(c1)O[C@H](CN(C)C(=O)Nc1ccc(OC)cc1)[C@H](C)CN([C@@H](C)CO)S2(=O)=O	6.2
COc1ccc(OC)c(NS(=O)(=O)c2ccc(N3CCCC3=O)cc2)c1	-120.0
